Laboratory results reported in PubChem BioAssay (EPA / NIEHS).
Activity calls are given as the source filed them. How the source made its calls: active means hit-call score of the fitted dose curve at least 0.9, where 1 is the maximum; inactive means score below 0.9.

How the values were obtained:
[1] = read-out: Thrombomodulin, THBD (gene 7056); experiment: BSK_CASM3C_Thrombomodulin: BioMAP Diversity Plus: CASM3C Assay for Thrombomodulin Biomarker Activity (AID 2283051); conditions: primary human coronary artery smooth muscle cells; actives raise or lower the signal;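 further: thrombomodulin protein level measured by ELISA 24 h after dosing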
[2] = read-out: Tissue Factor, F3 (gene 2152); experiment: BSK_CASM3C_TissueFactor: BioMAP Diversity Plus: CASM3C Assay for Tissue Factor Biomarker Activity (AID 2283052); conditions: primary human coronary artery smooth muscle cells; actives raise or lower the signal;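 further: cell surface tissue factor protein level read by ELISA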
[3] = read-out: Interferon-gamma inducible Protein 10 (IP10), CXCL10 (gene 3627); experiment: BSK_hDFCGF_IP10: BioMAP Diversity Plus: hDFCGF Assay for Interferon-gamma inducible Protein 10 (IP10) Biomarker Activity (AID 2283053); conditions: primary human foreskin fibroblasts; actives raise or lower the signal
Summary of the method: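 Primary foreskin fibroblasts, human; 24 h compound exposure; IP-10 by ELISA; bidirectional fit vs DMSO.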

[4] = read-out: Urokinase-type plasminogen activator receptor (uPAR), PLAUR (gene 5329); experiment: BSK_CASM3C_uPAR: BioMAP Diversity Plus: CASM3C Assay for Urokinase-type plasminogen activator receptor (uPAR) Biomarker Activity (AID 2283054); conditions: primary human coronary artery smooth muscle cells; actives raise or lower the signal;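 further: cell-surface uPAR protein level quantified by ELISA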
[5] = read-out: Vascular cell adhesion molecule 1 (VCAM1), VCAM1 (gene 7412); experiment: BSK_CASM3C_VCAM1: BioMAP Diversity Plus: CASM3C Assay for Vascular cell adhesion molecule 1 (VCAM1) Biomarker Activity (AID 2283055); conditions: primary human coronary artery smooth muscle cells; actives raise or lower the signal;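 further: VCAM-1 protein level quantified by ELISA on the cells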
[6] = read-out: Collagen III, COL3A1 (gene 1281); experiment: BSK_hDFCGF_CollagenIII: BioMAP Diversity Plus: hDFCGF Assay for Collagen III Biomarker Activity (AID 2283056); conditions: primary human foreskin fibroblasts; actives raise or lower the signal
Summary of the method: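 hDFCGF primary human dermal fibroblasts; 24 h chemical exposure; collagen III by ELISA; bidirectional curve fit vs DMSO baseline (gain or loss of signal).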

[7] = read-out: Epidermal growth factor receptor (EGFR), EGFR (gene 1956); experiment: BSK_hDFCGF_EGFR: BioMAP Diversity Plus: hDFCGF Assay for Epidermal growth factor receptor (EGFR) Biomarker Activity (AID 2283057); conditions: primary human foreskin fibroblasts; actives raise or lower the signal
Summary of the method: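 hDFCGF system, primary human foreskin fibroblasts; compound 24 h; EGFR measured by ELISA; DMSO = negative control/baseline; bidirectional fitting.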

[8] = read-out: Interleukin-8 (IL8), CXCL8 (gene 3576); experiment: BSK_hDFCGF_IL8: BioMAP Diversity Plus: hDFCGF Assay for Interleukin-8 (IL8) Biomarker Activity (AID 2283058); conditions: primary human foreskin fibroblasts; actives raise or lower the signal
Summary of the method: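 ELISA read-out of IL-8 from primary human foreskin fibroblast cultures taken 24 h after dosing; values are bidirectional fits relative to DMSO vehicle.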

[9] = BSK_hDFCGF_Proliferation: Cell Proliferation Assessment in the BioMAP Diversity Plus: hDFCGF Assay (AID 2283059); conditions: primary human foreskin fibroblasts;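 further: curves fitted for both rise and fall of signal versus DMSO baseline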
Summary of the method: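 Total protein read at 560 nm after 0.1% SRB staining of TCA-fixed human skin fibroblasts, […]. Activity is fitted in both directions relative to DMSO as baseline.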

[10] = read-out: Macrophage colony-stimulating factor (MCSF), CSF1 (gene 1435); experiment: BSK_hDFCGF_MCSF: BioMAP Diversity Plus: hDFCGF Assay for Macrophage colony-stimulating factor (MCSF) Biomarker Activity (AID 2283060); conditions: primary human foreskin fibroblasts; actives raise or lower the signal
Summary of the method: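 ELISA read-out of M-CSF in human dermal foreskin fibroblast cultures, 24 h after chemical dosing; gain or loss of signal fitted bidirectionally relative to DMSO baseline.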

Measured: AC50

CC=CC(=O)C1=C(C)C=CCC1(C)C
inactive: [1] | [2] | [3] | [4] | [5] | [6] | [7] | [8] | [9] | [10]

Nc1ccc(N)c([N+](=O)[O-])c1
inactive: [1] | [3] | [4] | [5] | [6] | [7] | [8] | [10]
active: [2] 0.037 µM | [9] 13.4 µM

CC1=CC(C)C(C=O)C(C)C1 (centres undefined) (tested in a mixture with another compound)
inactive: [1] | [2] | [3] | [4] | [5] | [6] | [7] | [8] | [9] | [10]

CCCCCCCCCC(=O)OCC
active: [2] 30.4 µM | [4] 31.1 µM | [5] 31.1 µM | [6] 31.5 µM | [9] 13.7 µM | [10] 30.2 µM
inactive: [1] | [3] | [7] | [8]

CC(=O)CCC=C(C)CCC=C(C)C
active: [5] 25.4 µM | [9] 31.3 µM
inactive: [1] | [2] | [3] | [4] | [6] | [7] | [8] | [10]

CCOC(=O)CCCCCCCCC(=O)OCC
inactive: [1] | [2] | [3] | [4] | [5] | [6] | [7] | [8] | [9] | [10]

CC(C)Cc1ccc(C(C)C(=O)O)cc1 (centres undefined)
active: [1] 6.11 µM | [6] 3.33 µM
inactive: [2] | [3] | [4] | [5] | [7] | [8] | [9] | [10]

CC(C)(CO)CO
inactive: [1] | [2] | [3] | [4] | [5] | [6] | [7] | [8] | [9] | [10]

NC(=O)c1c(Cl)cccc1Cl
inactive: [1] | [2] | [3] | [4] | [5] | [6] | [7] | [8] | [9] | [10]

CCCCN(CCO)CCO
inactive: [1] | [2] | [3] | [4] | [5] | [6] | [7] | [8] | [9] | [10]

CCC(=O)OCC=Cc1ccccc1
inactive: [1] | [2] | [3] | [4] | [5] | [6] | [7] | [8] | [9] | [10]

CCCCCCCC1CCCC1=O (centres undefined)
active: [2] 31.8 µM | [4] 29.5 µM | [5] 30.9 µM | [9] 33.3 µM
inactive: [1] | [3] | [6] | [7] | [8] | [10]

c1ccc(OCCOc2ccccc2)cc1
inactive: [1] | [2] | [3] | [4] | [5] | [6] | [7] | [8] | [9] | [10]

COC(=O)c1ccc(C(=O)OC)cc1
inactive: [1] | [3] | [4] | [5] | [6] | [7] | [8] | [9] | [10]

CCOC(=O)C=Cc1ccccc1
inactive: [1] | [3] | [4] | [5] | [6] | [7] | [8] | [9] | [10]
active: [2] 0.0239 µM

CC(=O)OC(C)(C)C1CC=C(C)CC1 (centres undefined)
inactive: [1] | [2] | [3] | [6] | [7] | [8] | [10]
active: [4] 31.7 µM | [5] 34.8 µM | [9] 18.5 µM

C=C(F)C(=O)OC(C(F)(F)F)C(F)(F)F
inactive: [1] | [2] | [3] | [4] | [5] | [6] | [7] | [8] | [9] | [10]

c1ccc(Sc2ccccc2)cc1
inactive: [1] | [4] | [7] | [8]
active: [2] 20 µM | [3] 29.3 µM | [5] 20 µM | [6] 29.9 µM | [9] 29.6 µM | [10] 28.1 µM

c1ccc2c(c1)-c1ccc3ccc4cccc5cc-2c1c3c45
active: [10] 0.0865 µM
inactive: [1] | [2] | [3] | [4] | [5] | [6] | [7] | [8] | [9]

O=C1OC2(c3ccc(O)cc3Oc3cc(O)ccc32)c2ccccc21
active: [9] 20 µM
inactive: [1] | [2] | [3] | [4] | [5] | [6] | [7] | [8] | [10]

CC(=O)OCC=C(C)CCC=C(C)CCC=C(C)C
inactive: [1] | [3] | [4] | [5] | [7] | [8]
active: [2] 2.51 µM | [6] 4.49 µM | [9] 17.4 µM | [10] 25.9 µM

CC(C)(C)c1cccc(O)c1
inactive: [1] | [2] | [3] | [4] | [5] | [6] | [7] | [8] | [9] | [10]
